Compound activity as filed in PubChem BioAssay.
DT40 TDP1 CPT: growth inhibition of DT40 Tdp1-/-;hTDP1 cells with camptothecin (screen for TDP1 inhibitors) | chicken DT40 Tdp1-/-;hTDP1 cells + 20 nM CPT, ATP luminescence, 48 h | Potency, µM (doses to about 46.2 µM), without a hit: at the highest dose activity change, negative = growth inhibition, hits mostly inhibitors | 12% of 420,000 active | AID 686979; also: % is scaled to controls: 0 for no effect and ±100 for the full control effect; nearly all actives have a fitted effect of over 55% in size
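Chicken DT40 Tdp1-/- cells stably complemented with human TDP1 were seeded at 400 cells/well in medium containing 20 nM camptothecin, exposed to pin-transferred compounds, and grown at 37 °C for at least 48 hr. Viability was read as ATP luminescence.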
HepG2 tox: HepG2 cytotoxicity, counter-screen for TGF-b inhibitors. HepG2 CAGA-GFP viability, ATP luminescence, 18 h. Potency, µM (titrated, usually from 46.1 µM), for the others: at the top dose activity change, negative = cytotoxicity, usual class: cytotoxic. 0.76% of 410,000 active. AID 588856
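HepG2 CAGA-GFP cells (1000/well, DMEM with 1% FBS) received compound, then TGF-beta at 500 pg/mL final, and were incubated 18 hours at 37 degrees C. Viability was read by CellTiter-Glo luminescence. Media-only wells were set as complete cell-killing and DMSO as no toxicity.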
DT40 TDP1 no CPT: qHTS for Inhibitors of human tyrosyl-DNA phosphodiesterase 1 (TDP1): qHTS in cells in absence of CPT; DT40 Tdp1-/- hTDP1 cells, no CPT, ATP luminescence, 48 h; Potency, µM (highest dose often 46.2 µM), inactives show at the top dose activity change, negative = growth inhibition, most hits filed as inhibitors; 15% of 420,000 active; also: % is scaled to controls: 0 for no effect and ±100 for the full control effect; nearly all actives have a fitted effect of over 55% in size
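Chicken DT40 Tdp1-/- cells complemented with human TDP1, screened without camptothecin (DMSO vehicle only), 400 cells/well. Compounds pin-transferred, cells incubated at 37 °C for at least 48 hr. Growth read as ATP-dependent luminescence (CellTiter-Glo, 30 min at RT).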
ATXN viability: cell viability loss in ATXN counter-screen | S2 cells (HEK-293 line with an ATXN2-luciferase reporter) viability, CellTiter-Fluor protease fluorescence, 24 h | Potency, µM (doses to about 56.7 µM), usual class: cytotoxic | 0.49% of 400,000 active; also: nearly all actives have a fitted effect of over 40% in size
TGFb inhibitor: inhibitors of TGF-b signaling; Potency, µM (highest dose often 46.1 µM), for inactives: top-dose activity, negative = inhibition, most hits filed as inhibitors; 1.2% of 410,000 active; HepG2 CAGA-GFP TGF-b/SMAD3 reporter, GFP fluorescence, 18 h; TGF-beta stimulated, 500 pg/mL final; also: % is scaled to controls: 0 for no effect and ±100 for the full control effect; nearly all actives have a fitted effect of over 65% in size
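Smad-responsive CAGA-GFP expression was quantified in HEPG2 cells exposed to compounds and 500 pg/mL final TGF-beta for 18 h at 37 degrees C; unstimulated wells defined full inhibition.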
ATXN2 expr inh: ATXN2 expression inhibition. HEK-293 ATXN2-luciferase reporter, luminescence, 24 h. Potency, µM (titrated, usually from 57 µM), inactives show at the highest dose activity change, negative = inhibition, hits mostly inhibitors. 0.72% of 360,000 active. AID 1745845; also: % is scaled to controls: 0 for no effect and ±100 for the full control effect; nearly all actives have a fitted effect of over 55% in size
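qHTS (up to 57 uM final) was run with 24 h compound exposure of reporter cells at 37 °C. Each well was multiplexed: SteadyGlo luminescence measured ATXN2-luciferase expression after a fluorogenic Gly-Phe-AFC viability readout (25 uM final).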
* marks the source's active call; other numbers are inactive results; i = inactive; ? = inconclusive; · = no result shown; [ ] = remark or other dose. Sampled rows, rich in hits. Any-hit rate of the full collection: about 17%. Calls follow the shape of the dose curve; as a rule, active = well fitted curve in the direction sought with a large enough effect; inconclusive = small, poorly fitted or top-dose-only effect, or another doubt; inactive = no such curve, though single readings can be large; an effect the other way counts as inactive or inconclusive. Potency is read from the fitted curve at half-maximal effect.

SMILES	DT40 TDP1 CPT	HepG2 tox	DT40 TDP1 no CPT	ATXN viability	TGFb inhibitor	ATXN2 expr inh
O=C(CN1C(=O)NC2(CCCC2)C1=O)Nc1cc(S(=O)(=O)N2CCOCC2)ccc1OCC(F)(F)F	-12%	-64%	-1%	i	?	-13%
CCN(CC(F)(F)C(F)F)S(=O)(=O)c1ccc(NC(=O)OC)cc1	26µM*	3%	16µM*	i	5%	0%
COc1ccc(C(=O)NCC(c2ccco2)N2CCc3ccccc32)cc1 (stereo not drawn)	3.7µM*	0%	2.6µM*	?	?	-28%
COc1cc(OC)c(NC(=O)c2csc3c2CCC(C)C3)cc1Cl (stereo not drawn)	?	-10%	?	·	0%	·
CCOC(=O)N1CCC(NC(=O)c2cccc3c2C(=O)N(c2ccc(OC)cc2)C3)CC1	15µM*	-15%	?	?	-26%	-15%
Cn1c(=O)n(Cc2ccc(Cl)cc2)c(=O)c2c1nc1n2CCN1Cc1ccco1	?	-30%	15µM*	i	0%	-18%
COc1ccc(Oc2nccc(-c3ccccc3)c2C#N)cc1	-23%	-34%	?	i	15%	63%
Cc1cc(Br)ccc1NC(=O)CN1CCN(c2ccccn2)CC1	-9%	-29%	-25%	i	-28%	·
CCc1cc2c(=O)c(-c3cscn3)coc2c(CN(C)C)c1O	1.5µM*	-13%	2.3µM*	i	0%	-36%
CC[C@H](C)C(C(=O)N1CCN(C(=O)OC(C)(C)C)CC1)n1cc(C(CC(C)C)NC(=O)OC(C)(C)C)nn1 (stereo partly drawn)	23µM*	-4%	?	i	?	6%
O=C(Nc1ccc(Cl)cc1)Nc1ccon1	18µM*	-11%	15µM*	i	-8%	3%
C=CCNc1nc(NCc2ccco2)nc(OCC)n1	21µM*	4%	?	i	-21%	2%
O=C(Cn1cnc2c(nc3n2CCCCC3)c1=O)Nc1ccc(F)c(Cl)c1	-23%	-1%	-18%	i	-1%	1%
Cn1c(S(=O)(=O)c2ccc([N+](=O)[O-])cc2)nc(Br)c1Br	21µM*	-192%	?	·	?	?
CCOC(=O)c1nc(NNC(=O)c2ccc([N+](=O)[O-])cc2)sc1C	?	-55%	?	?	?	?
COc1cc(/C=N/Nc2snc(SC)c2C#N)ccc1O	4µM*	-11%	3.2µM*	?	4%	2%
CCOC(=O)CN1C(=O)N2C[C@H]3CON(C)[C@H]3C[C@H]2c2ccccc21	?	-10%	?	i	-13%	-2%
CC(=O)Nc1cccc(C(=O)NC(C)c2ccc(S(N)(=O)=O)cc2)c1 (stereo not drawn)	3%	4%	-5%	i	0%	5%
CCC1(c2ccc(F)cc2)NC(=O)N(CC(=O)NC2CCCC(C)C2C)C1=O (stereo not drawn)	?	2%	?	i	?	-9%
O=C(N/N=C/c1c(-c2ccccc2)[nH]c2ccccc12)c1cccnc1	6.5µM*	-32%	3.3µM*	i	-1%	9%
Oc1ccc(-c2cn3c(n2)SCC3)cc1O	?	-20%	23µM*	i	?	11%
COc1ccc(NC(=O)c2ccncc2)cc1S(=O)(=O)N1CCCCC1	-3%	5%	1%	i	3%	·
CCc1cccc(NC(=O)CC(c2ccc(OC)cc2)N2Cc3ccccc3C2=O)c1 (stereo not drawn)	21µM*	-14%	16µM*	·	3%	·
CC1CCN(c2ccc(C(=O)OCC(=O)NCCN3C(=O)CSC3=O)cc2[N+](=O)[O-])CC1	?	-17%	?	?	0%	-14%
C=CCN1C(C(=O)c2ccccc2)=C(OC(=O)COc2ccccc2)c2ccccc2S1(=O)=O	?	-24%	?	i	0%	0%
SMILES	DT40 TDP1 CPT	HepG2 tox	DT40 TDP1 no CPT	ATXN viability	TGFb inhibitor	ATXN2 expr inh
CCN(CC)c1ccc(NC(=O)c2cccnc2)c(C)c1	?	-12%	?	i	20%	-17%
COCC(C)n1c(C)cc(C(=O)COC(=O)c2cc(=O)[nH]c3ccccc23)c1C (stereo not drawn)	?	-23%	?	i	-3%	8%
COc1ccc(C(C(=O)NC2CCCC2)N(C(=O)c2ccoc2C)c2ccc(C)cc2)cc1 (stereo not drawn)	18µM*	-20%	16µM*	i	?	-4%
OC(c1ccc(F)cc1)c1nc(-c2cccs2)cs1 (stereo not drawn)	-29%	2%	?	i	-1%	35%
CCN(c1ccccc1)S(=O)(=O)c1ccc(N2CCN(c3ccc(O)cc3)CC2)nc1	?	-1%	15µM*	?	?	?
NS(=O)(=O)c1ccc(N=Nc2c(-c3ccccc3)[nH]n(-c3nc(-c4ccccc4)cs3)c2=O)cc1	9.2µM*	-7%	3.3µM*	i	-21%	?
CC(=O)N1CCN(c2ccccc2NC(=O)Cc2ccc(Cl)cc2)CC1	-27%	-25%	?	i	-5%	8%
CCCCN(C(=O)c1ccc2c(c1)OCO2)c1ccccc1	?	8%	16µM*	i	?	-23%
CCn1c(SCC(=O)N2CCCCC2)nc2c([nH]c3ccccc32)c1=O	1%	-5%	-26%	i	20%	·
COc1ccc(-c2noc(CN3CCCC(OCc4ccccn4)C3)n2)cc1 (stereo not drawn)	16µM*	2%	?	i	15%	-9%
CC(C)C(=O)Nc1ccc(Nc2ccccc2)cc1	12µM*	-29%	10µM*	i	1%	15%
CN(CCc1ccccn1)C(=O)CCC1CCCN(C(=O)c2n[nH]c3c2CCCC3)C1 (stereo not drawn)	?	1%	-17%	?	-2%	3%
Nc1cc(=O)[nH]c(=S)[nH]1	1%	-4%	-14%	·	14%	·
CN1C(=O)C(c2cn(C)c3ccccc23)(c2cn(C)c3ccccc23)c2cc(Br)ccc21	-19%	·	-25%	·	·	·
